From PubChem
LDHA block: qHTS assay for inhibitors of human lactate dehydrogenase; activity change, % (values are at about 110 or 230 µM); AID 1347041, 2019; purified LDHA, NADH/diaphorase-resazurin fluorescence; active compounds read low; 0.15% of 480,000 active; L-lactate dehydrogenase A chain (Homo sapiens), P00338; in the data active = activity change below about -30%;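 note: plate controls were DMSO wells for no effect and wells without enzyme for full effect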
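Resorufin fluorescence (ex540/em590), read at 0 and 20 min after diaphorase/resazurin addition, reports the NADH left after a 5 min room-temperature reaction of 2 nM human LDH5 with 0.06 mM NADH and 0.2 mM pyruvate.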
D1 antag: Antagonist of Human D 1 Dopamine Receptor: qHTS. HEK293 TREx D1 cells, calcium flux, dopamine EC80; active compounds read low. 3.2% of 360,000 active. AID 504652, 2011. D(1A) dopamine receptor (Homo sapiens), P21728. activity change, negative = inhibition, % at 10 µM; in the data active = activity change below about -30%; note: % is set by controls: 0 for no effect and ±100 for the full control effect
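Tetracycline-induced HEK293 T-REx cells with force-coupled D1 receptor were loaded with a no-wash calcium dye. Compound was added after a 10 s baseline and read kinetically for 180 s; EC80 dopamine was then added and calcium flux followed another 180 s.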
TRHR PAM: qHTS for Small Molecule Agonists and Allosteric Enhancers of Human TRH Receptor: Primary Screen for Enhancers; Thyrotropin-releasing hormone receptor (Homo sapiens), P34981; TRHR cells, fluo-8 calcium fluorescence, EC20 TRH enhancement; enhancement, % at 2 µM; 0.66% of 360,000 active; in the data active = enhancement above about 30%; note: 0% is about no effect
Target sequence (P34981 whole entry, looked up): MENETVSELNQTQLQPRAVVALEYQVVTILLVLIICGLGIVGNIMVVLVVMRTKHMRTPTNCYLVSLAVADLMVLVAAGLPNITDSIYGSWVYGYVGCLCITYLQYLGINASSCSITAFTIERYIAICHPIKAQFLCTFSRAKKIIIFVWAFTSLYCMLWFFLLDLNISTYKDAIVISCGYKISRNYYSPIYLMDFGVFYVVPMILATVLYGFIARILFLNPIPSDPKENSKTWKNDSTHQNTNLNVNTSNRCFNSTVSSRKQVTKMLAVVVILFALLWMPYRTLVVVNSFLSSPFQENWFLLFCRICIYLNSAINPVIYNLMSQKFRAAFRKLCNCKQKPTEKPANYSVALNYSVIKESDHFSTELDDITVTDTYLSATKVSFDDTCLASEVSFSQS
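TRHR-expressing cells loaded with fluo-8 calcium dye were read kinetically (ex 480/em 530) during compound addition, then stimulated with an EC20 of TRH (10 nM final). Enhancement of the Gq-mediated intracellular calcium response was scored.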
TRHR agonist: qHTS for Small Molecule Agonists and Allosteric Enhancers of Human TRH Receptor: Primary Screen for Agonists; 0.18% of 360,000 active; TRHR cells, calcium flux fluo-8, FDSS agonist mode; Thyrotropin-releasing hormone receptor (Homo sapiens), P34981; activation, % at 2 µM; note: 0% is about no effect
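TRHR-expressing cells loaded with fluo-8 calcium dye; 23 nL library compound pin-transferred, kinetic FDSS fluorescence (Ex 480/Em 530) recorded about 180 s for agonist-induced calcium release, before a 10 nM TRH EC20 addition for potentiator mode.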
D1 agonist: Allosteric Agonists of the Human D1 Dopamine Receptor: qHTS | 1% of 360,000 active | AID 504660, 2011 | D(1A) dopamine receptor (Homo sapiens), P21728 | activation, % at 2 µM | HEK293 T-REx D1 cells, calcium flux, agonist mode; note: 0% is about no effect
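Agonism was scored from calcium flux recorded over 180 s (1 read/s) after pintool compound addition, following a 10-cycle baseline. Cells were inducible force-coupled HEK293 TREx D1, plated overnight at 30 C and loaded with no-wash calcium dye.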
D1 potentiator: Potentiators of Human D1 Dopamine Receptor: qHTS. D(1A) dopamine receptor (Homo sapiens), P21728. HEK293 TREx D1 cells, calcium flux, dopamine EC20 potentiation. potentiation, % at 10 µM. 0.036% of 360,000 active; in the data active = potentiation above about 30%; note: 0% is about no effect
Numbers without * were called inactive; nt = no result given. In the library only some 3.6% were active in any assay of this set; here they are far more common. Cut-off read from the data, not from the text of the source, unless noted: active = activation above about 30%; inactive = the rest.

SMILES	LDHA block	D1 antag	TRHR PAM	TRHR agonist	D1 agonist	D1 potentiator
Cc1ccc(-c2onc3ccc(-c4cc(C(=O)O)c5cc(Br)ccc5n4)cc23)cc1	9	nt	nt	nt	nt	nt
COc1ccc(-c2nn(C)c(-c3ccc(OC)cc3)c2-c2nc3ccccc3n2C)cc1	3	nt	nt	nt	nt	nt
CC(=O)c1ccc(NC(=O)/C=C/c2ccc(C)cc2)cc1	-14	-9	-3	0	4	-5
COc1ccc(OC)c(NC(=O)Cc2c(C)c3ccc(OC)c(C)c3oc2=O)c1	4	nt	nt	nt	nt	nt
COc1ccc(Cl)cc1NC(=O)C(C)OC(=O)C1=NNC(=O)CC1 (stereo not given)	-6	-66*	2	0	0	-2
CC(=O)c1ccc(N2CCN(CC(=O)Nc3ccnn3Cc3cccc(Cl)c3)CC2)c(F)c1	1	nt	nt	nt	nt	nt
O=C1OC(C(=O)Nc2nccs2)Cc2ccccc21 (stereo not given)	0	-40*	-5	1	1	1
Cc1ccc(C)c(SC(C)C(N)=O)c1 (stereo not given)	0	nt	nt	nt	nt	nt
CC(OC(=O)C12CC3CC(CC(C3)C1)C2)C(=O)Nc1ccc(Oc2ccccc2)cc1 (stereo not given)	-1	nt	nt	nt	nt	nt
COc1cccc(-c2ccc(-c3noc(-c4cccs4)n3)c(OC)n2)c1	-38*	-1	-1	1	-1	-3
O=C1CSC(c2ccccn2)N1c1ccc(Cl)c(Cl)c1 (stereo not given)	0	6	7	-1	10	-4
NC(=O)CC(NC(=O)Cc1ccc(Br)cc1)c1ccc(N2CCCCCCC2)c([N+](=O)[O-])c1 (stereo not given)	-10	-7	9	-1	0	-2
Cc1nc2ccc(C(=O)OCc3ccccn3)cc2nc1C	2	nt	nt	nt	nt	nt
Cc1nn(CCc2nn[nH]n2)c2nc(-c3ccc(C4CCCCC4)cc3)cc(C(F)(F)F)c12	-6	-46*	-6	-1	9	-6
Cc1cc(C(=S)N2CCOCC2)c(C)n1-c1ccc(Cl)cc1	-9	-31*	5	1	5	-3
CCN(CC)c1ccc2cc(-c3nc(-c4ccc(Cl)cc4Cl)cs3)c(=O)oc2c1	-4	22	0	22	119*	-2
CN(Cc1ccccc1)C1CCCN(C(=O)c2ccc(Cl)s2)C1 (stereo not given)	-6	-31*	1	0	2	-9
Oc1ccccc1C1C=C(c2ccc3c(c2)OCO3)NC(c2c(F)cccc2Cl)N1 (stereo not given)	-1	32	4	1	12	2
CCCCC(=O)N1C/C=C\C(c2ccc(OC)cc2)N(Cc2ccc(F)cc2)C(=O)[C@H]1Cc1ccccc1 (stereo not given in full)	-4	14	-3	0	11	-5
CC1CC(C)(C)N(C(=O)CN2CCN(C)CC2)c2ccccc21 (stereo not given)	-35*	4	0	0	-1	-2
CC1(c2ccc(OC(F)F)cc2)NC(=O)N(/N=C/c2c(O)ccc3ccccc23)C1=O (stereo not given)	30	29	-1	4	32*	-1
COc1ccc(-c2nc(Nc3cc(F)ccc3F)c3ccccc3n2)cc1	6	nt	nt	nt	nt	nt
CSc1ccc(Cn2nnc(C(=O)Nc3ccc(C)cc3Cl)c2N)cc1	-4	1	7	2	18	-4
N#Cc1nc(Nc2cccc(F)c2)nc(NC2CCCC2)n1	-11	-34*	0	0	14	-6
Cc1ccc(Cn2c(=O)n(CCc3ccccc3)c(=O)c3sc4ccccc4c32)cc1	1	-5	-7	2	2	-2
SMILES	LDHA block	D1 antag	TRHR PAM	TRHR agonist	D1 agonist	D1 potentiator
CCN1C(=O)/C(=C\N2CCCc3ccccc32)SC1=S	-2	-17	2	-1	2	-7
O=c1cc(CN2CCN(S(=O)(=O)c3ccc(Cl)cc3)CC2)nc2sc(-c3ccccc3F)nn12	-3	-37*	-3	0	-1	-3
O=C(Cc1ccccc1)OCC(=O)c1ccc(-c2ccccc2)cc1	8	nt	nt	nt	nt	nt
CCc1ccc(C(=O)C(C)Oc2ccc3ccc(=O)oc3c2)cc1 (stereo not given)	0	nt	nt	nt	nt	nt
Cc1ccc2c(c1)C(C)CC(C)(C)N2C(=O)CN1CCN(C)CC1 (stereo not given)	-40*	16	0	1	5	-3
CC(C)(NC1CCCCC1)c1nnnn1-c1ccccc1	-1	nt	nt	nt	nt	nt
COc1ccc(C(=O)C(C)[n+]2ccc(C)c3ccccc32)cc1[N+](=O)[O-] (stereo not given)	-3	-25	-2	8	52*	-7
CC1CCN(CCC(=O)N(CC#N)CC#N)c2ccccc21 (stereo not given)	1	nt	nt	nt	nt	nt
Cn1c(SCc2cc(=O)n3[nH]cc(C#N)c3n2)nnc1-c1ccc(Cl)cc1	7	nt	nt	nt	nt	nt
CNCCCC1c2ccccc2C=Cc2ccccc21	-10	-22	27	3	43*	-5
CCCCS(=O)(=O)CCSS(=O)(=O)O	-8	nt	nt	nt	nt	nt
C/C(=N\NC(=O)c1ccncc1)c1cc2ccccc2oc1=O	3	-34*	-1	0	4	2
COc1ccc(OC)c(C(=O)COC(=O)CN2C(=O)NC3(CCCCC3C)C2=O)c1 (stereo not given)	-6	3	33*	0	1	-4
N#CC(C#N)=C1C=C2C=C(N3CCCCCC3)CCC2CC1 (stereo not given)	-4	-68*	-15	205*	383*	-16
COc1cc(CNCCc2ccc(F)cc2)ccc1OCc1ccc(Cl)nc1	-3	-40*	6	6	92*	-21
O=C(Nc1ccc(Br)cn1)c1ccc(COc2c(F)c(F)cc(F)c2F)o1	0	-6	10	1	32*	nt
CCSc1nnc(NC(=O)c2cccc(S(=O)(=O)N(C)c3ccc(C)cc3)c2)s1	-3	-54*	-3	0	3	-7
CC1(C)Cc2c(sc(NC(=O)c3ccco3)c2C(=O)O)CO1	-34*	1	-7	-1	4	1
Cc1ccc2c(=O)cc(C(=O)N(Cc3ccc(C(C)(C)C)cc3)C3CCS(=O)(=O)C3)oc2c1 (stereo not given)	8	-75*	-3	0	0	-3
CC1CN(CCCCSc2ccccc2)CC(C)O1 (stereo not given)	-2	-4	-8	0	4	5
COc1ccc(C(=O)N/C(=C\c2cccc3ccccc23)C(=O)NCCc2c[nH]c3ccccc23)cc1OC	-5	-2	-1	0	8	-3
